The list is not random: actives were taken first. Their share in the collection is about 2.8%.
LGR2 inh: Drosophila LGR2 receptor signaling inhibition; HEK293 LGR2, CRE-luciferase, bursicon-stimulated, 4 h; inhibition, % at 9.99 µM; 0.35% of 380,000 active; AID 720647;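 active means drop in luminescence signal, shown as inhibition above about 50% in the replicate tests, limit read from the data, passing the limit was not always enough; inconclusive means probably only some replicates passing the limit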;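 further: agonist challenge used bursicon conditioned medium at about half maximal strength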
PAX8 reporter: inhibitors of PAX8 transcriptional activity in RMG-I cells | 1.2% of 360,000 active | inhibition, % at 12.6 µM | RMG-I TPO-luciferase reporter, SteadyGlo, 24 h;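 active means mean replicate inhibition at least 60% with every replicate also reaching 60%; inconclusive means only one of the two criteria is met; inactive means mean below 60% and not all replicates reaching 60%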;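 further: luciferase light reporting Pax8 driven TPO promoter activity; plate controls were median of neutral control wells for no effect and mitoxantrone controls for full effect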
TROY NFkB inh: TROY signaling inhibition; Q293 LMP1-TROYcd NF-kB luciferase reporter, 4 h; inhibition, % at 10 µM; 0.98% of 360,000 active; AID 1347056;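 active means compounds whose plate-normalised and pattern-corrected inhibition of the luciferase reporter signal at the single screening dose is 50% or more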
TWEAK Fn14 block: blocks TWEAK-Fn14 interaction in a reporter cell assay; inhibition, % at 10 µM; TWEAK-stimulated Fn14 reporter cells, luciferase luminescence, 8 h; AID 1159606; 2% of 360,000 active; in the data active means inhibition above about 50%
EWS-Fli inh: EWS/Fli transcriptional activity inhibition. A673 NR0B1-luciferase reporter, viability-normalised. inhibition, % at 12.6 µM. 0.67% of 350,000 active. AID 651661;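 active means mean inhibition of at least 50% after viability correction, with every replicate also passing that limit; inconclusive means mean reaches 50% but only one of two replicates passes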;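 further: firefly luciferase signal divided by Alamar Blue viability fluorescence both relative to DMSO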
DNA binder FP: binds DNA displacing acridine orange. salmon sperm DNA acridine orange fluorescence polarization. shares compounds with EWS-Fli inh. 2% of 640 active. AC35, µM (top dose mostly 68 µM), without a hit: at the top dose activity change, negative = DNA binding;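 active means fitted curve reaches a 35% signal fall AC35 below twice the sample's top valid tested dose, actives reach about 48 µM in these data; inactive means the rest, including activity in the rising direction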;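 further: lower polarization ratio signals compound binding to DNA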
Numbers without * were called inactive; ? = inconclusive; . = no result given.

SMILES	LGR2 inh	PAX8 reporter	TROY NFkB inh	TWEAK Fn14 block	EWS-Fli inh	DNA binder FP
COc1cc(/C=C/C(=O)/C=C(O)/C=C/c2ccc(O)c(OC)c2)ccc1O	18	1	8	16	81*	30µM*
COc1ccc(S(=O)(=O)N2CC[C@@H]3[C@@H](CO)Nc4ccc(-c5ccc(C#N)cc5)cc4[C@@H]32)cc1	-1	63*	.	.	60*	-9%
C/C=C/c1ccc([C@@H]2[C@@H](CO)N(C(C)=O)C23CN(C(=O)NC2CCCCC2)C3)cc1	6	-8	.	.	3	.
COCCCNc1ccn2nc(-c3ccccc3)cc2n1	72*	10	39	72*	57*	-9%
COc1ccccc1-c1ccc(OCCCN2CCC(C(O)(c3ccccc3)c3ccccc3)CC2)cc1	62*	96*	.	.	71*	-15%
O=C(C[C@@H]1C[C@H]2c3cc(NS(=O)(=O)c4ccc(F)cc4)ccc3O[C@H]2[C@H](CO)O1)NCc1ccc(-c2ccccc2)cc1	8	88*	.	.	56*	0%
CN(C)c1ccc(N=Nc2ccccc2Br)cc1	?	-19	47	77*	53*	-5%
O=C(C1CCOCC1)N1CC[C@@H]2[C@H](CO)Nc3ccc(-c4ccc(F)cc4)cc3[C@@H]21	-7	-13	.	.	9	.
Nc1ccc(Oc2cccc(Oc3ccc(N)cc3)c2)cc1	-15	13	60*	82*	78*	3%
CCc1cnc(N2[C@H](C#N)[C@H](c3ccc(C#Cc4ccccc4F)cc3)[C@H]2CO)s1	19	49	.	.	53*	-6%
C(=N\Nc1nc2ccccc2[nH]1)/c1ccccn1	90*	62*	82*	100*	70*	0%
Fc1ccc(-c2csc3ncnc(N4CCN(Cc5ccccc5)CC4)c23)cc1	-1	28	11	8	23	.
ON=C1c2ccccc2-c2ccc(O)cc21	-56	-56	-30	26	-2	.
O=C(O)c1cccc(N/N=C/c2ccc(OC(F)(F)F)cc2)c1	-9	20	-64	-18	74*	-8%
C[C@@H]1CCCCO[C@@H](CN(C)C(=O)C2CCCCC2)[C@@H](C)CN([C@@H](C)CO)C(=O)c2cc(NS(=O)(=O)c3ccc(Cl)cc3)ccc2O1	10	32	.	.	8	.
O=C(C1CC1)N1CCCCN2[C@H](C1)[C@@H](c1ccc(C#CC3CC3)cc1)[C@@H]2CO	.	-17	.	.	4	.
C[C@H](O)C#Cc1cnc2c(c1)C(=O)N([C@H](C)CO)C[C@H](C)[C@@H](CN(C)Cc1cccc(F)c1)O2	4	.	.	.	-4	.
CCc1ccc(/C=C2\SC(=S)N(CCCC(=O)N3CCN(C)CC3)C2=O)cc1	-17	46	40	-6	69*	-24%
CCCCn1c(NC(C)=O)c(C#N)c2nc3ccccc3nc21	.	-11	12	-1	.	.
O=C(Nc1ccc(F)cc1)N1CCCCN2[C@H](C1)[C@@H](c1ccc(-c3cccc(F)c3)cc1)[C@@H]2CO	11	2	.	.	6	.
CN1c2ccc(-c3ccccc3)cc2[C@H]2[C@H](CCN2S(=O)(=O)c2ccccc2F)[C@H]1CO	4	26	.	.	-6	.
CO[C@H]1CN(C)C(=O)c2ccc(NC(=O)C3CCC3)cc2OC[C@H](C)N(Cc2ccncc2)C[C@@H]1C	-7	-10	.	.	-1	.
O=C(O)c1ccc(N/N=C/c2ccc3nccnc3c2)cc1	96*	119*	54*	102*	84*	-4%
COc1cc2oc3cc(C#Cc4ccc(N)cc4)ccc3c(=O)c2cc1OC	.	29	-5	7	55*	1%
CCN1CCN(/C=N/c2nc3c(s2)CCCC3)CC1	80*	.	86*	96*	57*	-10%
SMILES	LGR2 inh	PAX8 reporter	TROY NFkB inh	TWEAK Fn14 block	EWS-Fli inh	DNA binder FP
C[C@H]1CN([C@@H](C)CO)C(=O)c2cc(NS(=O)(=O)c3cccs3)ccc2O[C@@H]1CN(C)Cc1ccc(C(=O)O)cc1	-1	.	.	.	1	.
C[C@@H]1CN([C@@H](C)CO)C(=O)c2cccc(NC(=O)CCCCCC(=O)Nc3ccccc3N)c2O[C@H]1CN(C)Cc1ccc(Oc2ccccc2)cc1	-2	.	.	.	.	.
C[C@@H]1CN([C@H](C)CO)C(=O)Cc2cc(NC(=O)Cc3ccccc3)ccc2O[C@H]1CN(C)C(=O)Nc1ccc(F)cc1	-13	0	.	.	-3	.
O=C(Nc1nc2ccccc2[nH]1)c1cccc(F)c1	-24	-81	11	36	2	.
COCC(=O)Nc1ccc2c(c1)OC[C@H](C)N(C(=O)c1cnccn1)C[C@H](C)[C@@H](OC)CN(C)C2=O	-5	-10	.	.	-9	.
O=C1/C(=C\c2ccccc2)CN(C(=O)CCN2CCCCC2)C/C1=C/c1ccccc1	104*	-4	69*	106*	80*	1%

Source: PubChem (several laboratories)
